Most compounds without a hit are left out; they make up all but 13% or so of the library.
Pf growth 96h: P. falciparum growth inhibition at 96 hour, primary screen for plastid delayed-death inhibitors; P. falciparum luciferase reporter growth, 96 h; Potency, µM (highest dose often 28.7 µM), inactives show at the top dose activity change, negative = inhibition, usual class: inhibitors; 320,000 compounds, 6.9% hits; also: potency is read from the fitted curve at half-maximal effect
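Delayed-death screen, second-generation endpoint: infected erythrocytes, 2% hematocrit, 0.05% parasitemia final; 96 hours at 37 C, 5% CO2; luciferase detection reagent; luminescence decrease equals reduced growth.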
Pf growth 48h: inhibits P. falciparum growth in the first generation, 48 h. Potency, µM (series often up to 28.7 µM), inactives show at the highest dose activity change, negative = inhibition, hits mostly inhibitors. P. falciparum luciferase growth in erythrocytes, 48 h. 310,000 compounds, 5.9% hits; also: potency is read from the fitted curve at half-maximal effect
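Cell-based growth assay: transgenic P. falciparum expressing firefly luciferase, cultured in red cells within RPMI 1640 containing 0.5% w/v Albumax, 24 mM bicarbonate and gentamycin. A drop in luciferase activity indicates inhibition.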
HCV inh: blocks hepatitis C virus | Potency, µM (series often up to 41.8 µM), inactives show top-dose activity change, negative = inhibition, most hits filed as inhibitors | 340,000 compounds, 3.4% hits | Huh7.5.1 HCVcc-Cre infection, luciferase reporter, 44 h | AID 651820; also: potency is read from the fitted curve at half-maximal effect
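Cells seeded at 1,000/well and cultured 4 h, then compounds added followed by HCVcc-Cre virus (~0.5 moi). After 44 h further culture, luciferase substrate was added, plates held 15 min at room temperature, and luminescence read for 15 sec.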
HCMV antiviral: inhibitors of human cytomegalovirus | 410,000 compounds, 4.5% hits | AID 1259415 | activity change, negative = inhibition, % at 57.5 µM | HFF cells, HCMV-luciferase reporter, 72 h; hits give low values; in the data active = activity change below about -60%; inconclusive = no clear call, values can overlap the other calls; inactive = above about -39%
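Compounds were evaluated in HFFs infected with an HCMV luciferase reporter virus (MOI 1 PFU/cell). Luciferase in lysates collected 72 h post infection served as the replication measure.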
Active calls of the source: *; ? = inconclusive; . = no result given; ! = not confirmed by another sample; [ ] = another dose, or the depositor's remark. Unless noted, calls follow the shape of the dose curve; as a rule, active = well fitted inhibition curve with a large enough effect; inconclusive = small, poorly fitted or top-dose-only effect, or another doubt; inactive = no such curve, though single readings can be large or run the other way. % is scaled to controls: 0 for no effect and ±100 for the full control effect.

SMILES	Pf growth 96h	Pf growth 48h	HCV inh	HCMV antiviral
O=C(NCCc1ccccc1)c1ccc2c(c1)N(Cc1ccc(F)cc1)C(=O)CS2	.	.	.	-2
COc1ccc(C2=NS(=O)(=O)N(C)C(C(=O)Nc3ccc4c(c3)OCO4)=C2)cc1OC	123%	-16%	13µM*	9
Cc1ccc(Cl)cc1NC(=O)CN1C=NS(=O)(=O)c2ccccc21	.	.	.	0
CCC(C(=O)Nc1cccc(S(=O)(=O)N(C)c2ccccc2)c1)c1ccccc1 (stereo not drawn)	?	9.3µM*	?	-2
N#CC1=C(N)Oc2ccc3ccc(O)cc3c2C1c1cccnc1 (stereo not drawn)	?	1.3µM*	-8%	55
COc1ccc(NC(=O)Nc2nnc(SCC(=O)Nc3cccc(C)c3C)s2)cc1	.	.	.	-7
CCN(C(=O)CSc1nc2n[nH]c(C)c2c(=N)n1-c1cccc(OC)c1)c1cccc(C)c1	.	.	.	-21
CC1CCCN(c2nc3c(-c4ccc(Cl)cc4)nnn3c3ccccc23)C1 (stereo not drawn)	.	.	.	13
COc1ccc(N2CCN(c3ccc(NC(=O)C4CCCCC4)cc3C#N)CC2)cc1	?	?	9%	19
CCCS(=O)(=O)Nc1cc(-c2cn3cccc(C)c3n2)ccc1C	.	.	.	75
CCOc1ccc2ncc(S(=O)(=O)c3ccccc3)c(N3CCN(c4ccc(OC)cc4)CC3)c2c1	2.9µM*	8.3µM*	?	5
COc1ccc(C2CC(=O)Nc3c2c(=O)n(C)c2nc4ccccc4n32)cc1 (stereo not drawn)	.	.	.	18
CCCCCCCNC(=O)C1(CC2CC(c3cccc(Br)c3)=NO2)CCNCC1 (stereo not drawn)	12µM*	?	-7%[8.37 µM]	-3
Nc1cc(Cc2ccccc2)ccc1O	.	.	11%	?
CC[n+]1ccc(C)c2cc(SC(F)(F)F)ccc21	0%	?	-14%	.
Cc1ccc(CC2CC(=O)N(Cc3ccco3)C2=O)cc1 (stereo not drawn)	19%	0%	10%	-13
CCCCCCOc1ccc(CN2CCN(CC)CC2)cc1	249%	.	?	-75*
CCN(CC)CCNC(=O)CS(=O)Cc1nc(-c2ccccc2Cl)oc1C (stereo not drawn)	10µM*	2%	1%	-2
Nc1c2c(nc3c1CCCC3)CCCC2 (tested in a mixture with another compound)	25%	?	11%	-8
O=C1CN(S(=O)(=O)c2ccccc2)CC(=O)N1CCc1ccccc1	6%	14%	2%	-24
Cc1nc2ncnn2c(N2CCCC(C(=O)Nc3ccccc3Br)C2)c1C (stereo not drawn)	?	-28%	?	-64*
Cc1ccc(C)c(NC(=O)CSc2nnc(CNC(=O)c3ccccc3)n2-c2ccccc2)c1	.	.	.	21
O=C(Nc1ccon1)c1cc(-c2ccccc2)nc2ccccc12	.	7.4µM*	-7%	-30
COc1ccccc1-c1ccc(SCc2cccc(C)c2)nn1	12µM*	10µM*	-7%	?
CCn1c(=O)c2sccc2n2c(CCCC(=O)NC3CCN(Cc4ccccc4)CC3)nnc12	13µM*	11%	3%	-13
SMILES	Pf growth 96h	Pf growth 48h	HCV inh	HCMV antiviral
CCn1c(NC(=S)Nc2ccccc2)nc2ccccc21	3.3µM*	?	5%	3
Cn1ncc2c(Nc3cc(C(F)(F)F)ccc3Cl)ncnc21	.	.	.	47
COc1ccc(CCNC(=S)N2CCN(S(=O)(=O)c3cccc(F)c3)CC2)cc1	?	?	6%[8.37 µM]	-29
Cc1c2cnn(CC(=O)Nc3c(F)c(F)cc(F)c3F)c(=O)c2c(C)n1Cc1ccccc1F	9.3µM*	-14%	-7%	19
FC(F)Oc1ccc(-c2c[n+]3c(n2-c2ccccc2)CCCCC3)cc1	?	?	5%	?
Nc1cc(Cl)ccc1Nc1ccncc1	?	15%	9%	16
COc1ccc(C2(CNC(=O)c3cc(OC)c(OC)c(OC)c3)CCCC2)cc1OC	.	.	-24%	-10
COc1ccc(S(=O)(=O)N2CCCCC2)cc1NC(=O)CN(Cc1ccco1)Cc1ccco1	?	12µM*	10µM*	-70*

High-throughput results: PubChem, National Center for Advancing Translational Sciences (NCATS)
